Source: ChEMBL document CHEMBL3988442, “University of Dundee, Small-Polar-MMV Screening Library” (2021)
About 13,000 (27%) of roughly 48,000 compounds showed an effect of 50% or more. The list shows a part of the results.

System: Wolbachia pipientis
Experiment: Anti-Wolbachia Cell-Based Screen
Format: functional
Parameters: scale not given: in the data most compounds retested in dose-response had high values
Conditions: 5 µM

| SMILES | Percent Effect |
| --- | --- |
| O=C(CC1CC1)N[C@@H]1CN(C(=O)c2cccs2)C[C@@H]2CCCO[C@@H]21 | 73.18% |
| O=S1(=O)COCCN1Cc1ccc(Cl)c(F)c1 | -18.76% |
| c1ccc(-c2noc(CNC3CCCN(c4cccnn4)C3)n2)nc1 (stereo not given) | 15.74% |
| Cc1cnn(CC2CN(Cc3csc(C4CCCC4)n3)CCO2)c1 (stereo not given) | 109.2% |
| C=C(C)CN(CC)Cc1nc(CC)no1 | 1.944% |
| COc1ccc(SC(C)C(=O)N2CCC(C(=O)N3CCCC3)CC2)cc1 (stereo not given) | -0.009577% |
| CCC(=O)N1CCCC(c2nc(-c3cccnn3)no2)C1 (stereo not given) | -10.18% |
| O=C(CNc1ccc(OC2CCOC2)cc1)NCc1ccco1 (stereo not given) | 104.1% |
| O=C(Cc1csc(-c2ccco2)n1)N1CCN(c2cnccn2)CC1 | 16.12% |
| COC[C@H]1CCC[C@]12CN(C(=O)NCc1ccccc1)CCO2 | 18.34% |
| CN(Cc1ccccc1)c1ncccc1CNC1CCCC1 | -55.14% |
| Cc1cnn(-c2ccc(S(=O)(=O)N(C)CC(F)F)cc2F)c1 | 2.178% |
| O=C(C1CNCCN1C(=O)CCc1cccnc1)N1CCOCC1 (stereo not given) | 99.11% |
| O=c1ccc2c([nH]1)CCC(NS(=O)(=O)C1CC1)C2 (stereo not given) | 112.2% |
| CC(C)c1cc(C(=O)N2C[C@@H](C)[C@](O)(C3CC3)C2)[nH]n1 | 9.432% |
| CC(=O)N1CCN([C@@H]2CN(C(=O)c3ccccc3C)C[C@H]2O)CC1 | 166% |
| O=C(NCC[S+]([O-])c1ccccc1)NCC(F)(F)F (stereo not given) | -2.779% |
| CC1CN(C)c2ccccc2CN1C(=O)c1ccncc1F (stereo not given) | -16.77% |
| Cc1cc(C)c2[nH]c(=O)c(CN3CCCC4(C3)CN(C)C(=O)O4)cc2c1 (stereo not given) | -2.953% |
| O=C(NCCSCc1cccs1)C1CCCN(C(=O)N2CCCC2)C1 (stereo not given) | -5.994% |
| Cc1ccc(-c2nc(C3CCN(C(=O)c4ccn(C)n4)CC3)no2)cn1 | 126.5% |
| COCc1ccccc1C(=O)NCCCN1CCCC1C(=O)N(C)C (stereo not given) | -20.3% |
| Cc1csc(CNC(=O)NCC(O)c2ccc(F)c(F)c2)n1 (stereo not given) | -9.167% |
| O=C(O)C(F)(F)F.O=C(O)C(F)(F)F.c1cnc(N2CCCC3(CN(CC4CCOCC4)CCO3)C2)cn1 (stereo not given) | -4.594% |

| SMILES | Percent Effect |
| --- | --- |
| c1ccc(-n2ncc(CNCC3CCCN3c3cccnn3)n2)cc1 (stereo not given) | 8.726% |
| CNC(=O)N1CC[C@@H]2CN(Cc3cccc(Cl)c3)S(=O)(=O)[C@@H]2CC1 | -6.007% |
| O=C(c1cccc(CO)n1)N1CCOC(c2ccc(Cl)c(Cl)c2)C1 (stereo not given) | -12.21% |
| CNC(=O)C1(c2cnccn2)CCCN1C(=O)c1c(F)cccc1F (stereo not given) | 94.23% |
| CCn1c(N)nc2cc(C(=O)N3CCN(CC(F)(F)F)CC3)cnc21 | -2.793% |
| COc1ccccc1OC1(C(=O)O)CCN(c2ncccc2F)CC1 | -11.09% |
| CN(Cc1ccc2nonc2c1)C(=O)CCc1cc2n(n1)CCCNC2 | -9.744% |
| CCN(C(=O)NCCc1ccccc1Cl)C(C)CS(C)(=O)=O (stereo not given) | -2.563% |
| CNc1nc(CNC(=O)Nc2ccccc2-c2noc(C)n2)cs1 | 2.213% |
| O=c1[nH]nc2nc(N3CCCC3)ccn12 | -11.65% |
| CN(Cc1cn2c(n1)CN(Cc1ccc(F)cc1)CC2)Cc1ccco1.O=C(O)C(F)(F)F.O=C(O)C(F)(F)F | 12.2% |
| CC(C)(CNC(=O)C1CCCCN1S(C)(=O)=O)N1CCOCC1 (stereo not given) | 1.375% |
| COc1cc(CN2CC(=O)N(c3ccc(C)cc3)CC2C)cc(OC)c1 (stereo not given) | -3.228% |
| CCOc1ccc(CN(C)C2CCN(c3cc(C)nn3C)C2=O)cc1 (stereo not given) | -7.061% |
| COc1ccc(C(C#N)NC(=O)Cc2ccc(F)c(F)c2)c(OC)c1 (stereo not given) | 86.82% |
| CCn1ncc(S(=O)(=O)N[C@@H]2CCC[C@@H](n3ccnc3)[C@@H]2O)c1C | 136.1% |
| CCC(NC(=O)CN(C)Cc1ccc(C)o1)c1ccc(Br)cc1 (stereo not given) | 7.959% |
| Cc1ncc(CN2CCC(c3ccnn3C)CC2)n1-c1ccccc1 | 4.232% |
| CN(CC(=O)NC(Cc1ccsc1)c1cccnc1)Cc1cccnc1.Cl (stereo not given) | 75.58% |
| Cc1cc(-c2ccccc2C(=O)O)nc(C2CCCN2S(C)(=O)=O)n1 (stereo not given) | 105.2% |
| CC(C1CC1)N(C)Cc1nnc(-c2ccc(Br)s2)o1 (stereo not given) | -7.051% |
| CCOCCNCC1CCN(CCO)CC1 | -14.57% |
| NC(=O)c1ccc(N2CCCCC2)c(NC(=O)c2cc(Br)ccc2F)c1 | 10.52% |
| CCCC(NC(=O)c1ccc(OC)cc1F)c1nnn[nH]1 (stereo not given) | -0.1945% |

| SMILES | Percent Effect |
| --- | --- |
| CN(C)C1(CNc2nccc(-c3cnn(C)c3)n2)CCSC1 (stereo not given) | 0.386% |
| CC(C)Cn1cnc2ccc(NC(=O)CCCn3cccn3)cc2c1=O | 102.5% |
| Cc1cnn(CCNCC(=O)NCC2(c3ccccc3)CCC2)c1 | 6.79% |
| CN(CC1(CO)CCC1)c1nc2c(c(=O)[nH]1)Cc1ccccc1OC2 | 9.578% |
| Cc1cc(Br)oc1C(=O)N1CCCN(CC(N)=O)CC1 | -7.615% |
| CNC(=O)CC1CCN(C(=O)NCC2(c3ccccc3F)CC2)CC1 | 17.39% |
| Cc1nsc(N2CCCN(C(=O)c3ccc4[nH]ccc4c3)CC2)n1 | -10.99% |
| CC1C(=O)NCCN1CCOc1ccc(C#N)cc1 (stereo not given) | 92.79% |
| COCc1cc(CNC(=O)c2cccc3c2OCC3)n[nH]1 | -6.489% |
| Cc1cccc(NC2CCN(C(=O)Nc3cccc4[nH]ccc34)CC2)n1 | -4.499% |
| O=C([C@H]1C[C@@H]2CN(c3ncc(F)cn3)C[C@H]1O2)N1CCCC1 | 104.9% |
| CN(C)C[C@H]1CC[C@@H](Cc2ccc3c(cnn3C)c2)O1 | 15.72% |
| Cc1nc2cc(=O)[nH]n2c(C)c1CC(=O)NC(C)C | 6.511% |
| CCc1nc(CN2CCCN(C(=O)COC(C)C)CC2)cs1 | 23.5% |
| CN(CCCc1cnn(C)c1)c1nccc(-c2cc(C(=O)O)ccn2)n1 | 108.4% |
| CC(C)N(C)Cc1nnc2n1CCCN(S(=O)(=O)C1CC1)C2.O=C(O)C(F)(F)F | -4.148% |
| Cn1c(CN2CCOC(Cn3cncn3)C2)nc2ccccc21 (stereo not given) | -24% |
| CC(C)Nc1ncnc2c1CCN(Cc1ccoc1)CC2 | 96.99% |
| CNC(=O)c1cccc(CCNc2ncc(Br)cn2)c1 | -10.19% |
| COc1ccc(NC(=O)c2ccoc2C)c(N2CCN(C(C)=O)CC2)n1 | 0.9885% |
| Nc1nccc(N[C@H]2CN(CC(=O)NC3CCCCC3)C[C@@H]2C2CC2)n1 | -21.82% |
| CC(=O)NCCNC(=O)Nc1ccc(C)cc1OCc1ccccc1 | -17.41% |
| CCOCC(=O)N1CCC(Oc2ccc(C(F)(F)F)cn2)CC1 | 5.97% |
| c1cncc(CN(Cc2ccsc2)Cc2ccc(C3CCCCO3)o2)c1 (stereo not given) | -4.94% |

| SMILES | Percent Effect |
| --- | --- |
| CC(C)(O)CCc1cccc(C(=O)N2CCC[C@H]2CN2CCCC2)c1 | 96.29% |
| Cc1nn(CC(=O)NCC2(C(N)=O)CCOCC2)c(C)c1Cl | 113.9% |
| CCc1ccc(CN2CCc3c(nnn3C)C2COC)cc1.O=C(O)C(F)(F)F (stereo not given) | -3.58% |
| Clc1ccccc1C1CN(CCc2ccncc2)CCO1 (stereo not given) | 118% |
| CCNC(c1cccnc1)c1cc(C)cc(C)c1 (stereo not given) | 1.12% |
| O=C1NCCCCC1Sc1nnc(-c2cccnc2)n1C1CC1 (stereo not given) | -7.436% |
| CCOCCOc1ccccc1C(=O)N1C[C@H](C2CC2)[C@@H](N)C1 | -0.9919% |
| CC(C)c1nc2c(n1C)CCN(CC(=O)Nc1nccs1)C2 | -1.818% |
| O=C(NCCNC(=O)C1Cc2cc(F)ccc2O1)C1CCCCC1 (stereo not given) | 14.96% |
| Cc1cc(C(=O)Nc2cc(C3CC3)n[nH]2)c2c(C)nn(C)c2n1 | 94.33% |
| CC(C)c1nn(C)c(Cl)c1CNC1CCOc2ccccc21.Cl (stereo not given) | -8.066% |
| CCC1CN(CCCNS(C)(=O)=O)c2ccccc2O1 (stereo not given) | -7.766% |
| CC(C)c1ncc2c(n1)CN(Cc1nc3c(F)cccc3[nH]1)CC2 | -0.8884% |
| CC(C)NC(=O)C1CCN(c2nc3nc[nH]c(=O)c3s2)CC1 | 92.05% |
| COc1cccc(CC2CCCN2CCCO)c1 (stereo not given) | 13.01% |
| CCN1C(=O)CC[C@@H]2[C@H]1CCN2C(=O)Cc1cccc(OC)c1 | -2.508% |
| CC(=O)c1cc2ncc(C(=O)NC3CCCC3)cc2[nH]1 | 115.8% |
| COc1ccc(-c2noc(CN3CC(n4cccn4)C3)n2)c(OC)c1 | 7.442% |
| Cc1nn(CCO)cc1CN1CCC(C(C)N2CCCC2)CC1 (stereo not given) | 9.031% |
| Cc1cccc(N(CC(=O)N2CCCCC2)Cc2nc(=O)[nH][nH]2)c1 | -2.957% |
| Cc1ccc(CN2CCOC3(CCN(C(=O)N4CCCC4)CC3)C2)cc1.O=C(O)C(F)(F)F | -8.825% |
| CCN(Cc1nc(Cc2ccccc2)no1)C1CC1 | 93.91% |
| CCC1c2ccccc2CCN1C(=O)c1ccc(OC)nn1 (stereo not given) | -4.117% |
